PubChem BioAssay (NCATS)
Records with an inconclusive call do not appear. Where a call stands in place of a potency, no number is given. Calls of active or inactive are those of the source. The call rests on the fitted dose curve; in most records, active means well fitted curve in the direction sought with a large enough effect; inconclusive means small, poorly fitted or top-dose-only effect, or another doubt; inactive means no such curve, though single readings can be large; an effect the other way counts as inactive or inconclusive.

What was measured:
[1] = qHTS to identify inhibitors of the type 1 interferon - major histocompatibility complex class I in skeletal muscle: primary screen against the NCATS Pharmaceutical Collection (AID 1347407);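 further: luminescence of HiBiT knocked into endogenous HLA-B as interferon-induced MHC class I level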
Outline: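 Cells were seeded with 4 ng/ml IFN-beta, incubated 1 h, then dosed with compounds over eight 1:5 steps up to 46 uM final. After 24 h at 37 C, HiBiT lytic reagent was added and luminescence read after 10 min lysis in the dark.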

[2] = target: Protein phosphatase 1D (Homo sapiens) (UniProt O15297); test: RapidFire Mass Spectrometry qHTS Assay for Modulators of WT P53-Induced Phosphatase 1 (WIP1) (AID 1347424);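 further: amount of dephosphorylated VEPPL-S-QETFS peptide product formed by WIP1; series mostly up to about 63 µM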
Outline: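 Mass-spectrometric measurement of dephosphorylated peptide after a 5 min room-temperature reaction of 10 nM WIP1 with 2 uM phosphopeptide, following 1 h compound preincubation in 30 mM MgCl2 buffer.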

[3] = qHTS for inhibitors of adenylyl cyclases using a fission yeast platform: a pilot screen against the NCATS LOPAC library (AID 1347410)
Outline: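 Growth medium went into the plates first, then compounds were pinned (final up to 57 µM), then CHP2027 yeast were added. Plates were incubated overnight (18 h) at 30C in the dark, and GFP was measured by laser scanning cytometry.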

[4] = system: Zika virus NS2B-NS3 protease; test: Primary screen GU AMC qHTS for Zika virus inhibitors (AID 1347154); further: nearly all actives have a fitted effect of over 70% in size
Outline: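 Unlinked Zika NS2B hydrophilic domain/NS3 protease domain noncovalent complex (25 nM final) in 10 mM Tris-HCl pH 8.0, 0.01% Tween 20, with AMC peptide substrate. Fluorescence (ex 340, em 450 nm) change over 15 min, room temperature; percent inhibition fitted to 4-parameter Hill equation.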

[5] = qHTS to identify inhibitors of the type 1 interferon - major histocompatibility complex class I in skeletal muscle: primary screen against the NCATS Mechanism Interrogation Plate v5.0 (MIPE) Libary (AID 1347411); further: nearly all actives have a fitted effect of over 65% in size; further: potency means the concentration at half of the fitted maximal effect
Outline: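 Seed engineered human myoblasts (HLA-B HiBit) in medium without dexamethasone containing 4 ng/ml IFN-beta; after 1 hr add compound titrations (top 46 uM final). Incubate 24 hrs at 37 C, lyse 10 min with HiBiT reagent, read luminescence.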

[6] = system: Zika virus NS2B-NS3 protease (unlinked complex); test: Primary screen GU Rhodamine qHTS for Zika virus inhibitors: Unlinked NS2B-NS3 protease assay (AID 1347159); further: nearly all actives have a fitted effect of over 60% in size; further: potency means the concentration at half of the fitted maximal effect
Outline: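 Percent inhibition came from the 15-min rise in Rhodamine110 fluorescence (1.5 microM substrate, ~15% conversion), normalized to no-inhibitor and no-enzyme wells and Hill-fitted. Unlinked protease, 25 nM, pH 8.0 Tris buffer; compounds up to 114 microM, 15-min preincubation.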

[7] = system: Zika virus NS2B-NS3 protease (linked construct); test: Primary screen NINDS Rhodamine qHTS for Zika virus inhibitors (AID 1347160); further: nearly all actives have a fitted effect of over 55% in size
Outline: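 Rhodamine110-peptide cleavage (1.5 µM substrate) by 25 nM linked NS2B-NS3 enzyme at pH 8.0 (Tris, Tween 20), after 15 min RT preincubation with compounds; 15-min fluorescence change normalized to controls and Hill-fitted.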

Protein phosphatase 1D (Homo sapiens), sequence (O15297 whole entry, looked up): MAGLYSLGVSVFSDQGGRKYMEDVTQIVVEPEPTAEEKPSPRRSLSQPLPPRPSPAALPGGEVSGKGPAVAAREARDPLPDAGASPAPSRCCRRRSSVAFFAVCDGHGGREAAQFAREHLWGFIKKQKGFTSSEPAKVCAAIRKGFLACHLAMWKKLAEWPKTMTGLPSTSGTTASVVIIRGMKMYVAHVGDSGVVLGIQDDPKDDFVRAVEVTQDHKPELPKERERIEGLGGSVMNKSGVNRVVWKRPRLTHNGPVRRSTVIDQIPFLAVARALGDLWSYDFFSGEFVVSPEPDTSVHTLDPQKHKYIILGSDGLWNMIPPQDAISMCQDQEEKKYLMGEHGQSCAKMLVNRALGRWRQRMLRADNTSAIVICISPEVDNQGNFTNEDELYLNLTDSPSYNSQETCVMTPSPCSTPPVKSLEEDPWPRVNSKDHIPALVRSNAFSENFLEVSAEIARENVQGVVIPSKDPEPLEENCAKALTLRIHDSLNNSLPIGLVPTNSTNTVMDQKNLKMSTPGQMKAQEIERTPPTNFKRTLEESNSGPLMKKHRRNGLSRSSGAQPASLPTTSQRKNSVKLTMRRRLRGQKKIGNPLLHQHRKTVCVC

For CN(C)CCN(Cc1ccc(Cl)cc1)c1ccccn1, the outcome [1] was “inactive” and the Potency [2] was “inactive”.
For C=CCc1cccc(C=NNC(=O)CN2CCN(Cc3ccccc3)CC2)c1O, the outcome [3] was “inactive”.
For CNC(=O)[C@H](Cc1ccccc1)NC(=O)[C@H](CC(C)C)[C@H](CSc1cccs1)C(=O)NO, the Potency [4] was “inactive” and the Potency [5] was “inactive”.
With N#Cc1c(N(CC(=O)O)CC(=O)O)sc(C(=O)O)c1CC(=O)O the Potency [4] was “inactive” and the Potency [5] was “inactive”.
In the case of CCN1CCC(n2cc(CNc3cc(Cl)c4ncc(C#N)c(Nc5ccc(F)c(Cl)c5)c4c3)nn2)CC1, the Potency [6] was “inactive”.
With CN(C)c1ccc(-c2nc3ncc(Cl)c(N4CCN(CC(=O)Nc5nccs5)CC4)c3[nH]2)cc1 the Potency [6] was 17.8 µM (active).
With O=C1NC(=O)C(c2cnc3ccccn23)=C1c1cn2c3c(cccc13)CN(C(=O)N1CCOCC1)CC2 the Potency [6] was “inactive”.
In the case of Cc1cc(-c2ncc(CC(=O)Nc3ccc(-c4cnccn4)cn3)cc2C)ccn1, the Potency [6] was “inactive”, the Potency [7] was “inactive” and the Potency [5] was “inactive”.
With O=C(O)c1nc(=O)[nH]c(=O)[nH]1 the Potency [4] was “inactive” and the Potency [5] was “inactive”.
In the case of CCCCC[C@H](O)C=C[C@H]1[C@H](O)CC(=O)[C@H]1CC=CCCCC(=O)O, the Potency [4] was “inactive” and the Potency [2] was “inactive”.
In the case of COc1ccc(-c2cc3nccn3c(Nc3ncccc3C(N)=O)n2)cc1OC, the Potency [6] was “inactive” and the Potency [7] was “inactive”.
With Cc1cnc(-c2cc(N3CCN(C(=O)CCS(C)(=O)=O)CC3)ncc2Cl)c(C)c1 the Potency [6] was “inactive”, the Potency [7] was “inactive” and the Potency [5] was “inactive”.
In the case of Cc1csc(-c2nnc(Nc3ccc(Oc4ncccc4-c4ccnc(N)n4)cc3)c3ccccc23)c1, the Potency [6] was “inactive”.
In the case of COc1ccc2c(c1)c(C1=C(c3c[nH]c4ccccc34)C(=O)NC1=O)cn2CCCN(C)C, the Potency [4] was “inactive” and the Potency [5] was 20.8 µM (active).
